PMC5540273 (PLoS ONE, 2017)

tested on: RIPK2; settings: concentration: 1 μM, replicates: in singlicate; n = 1
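Note: KINOMEscan kinase panel screen.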

| Structure (SMILES) | %Inh [%] |
| --- | --- |
| COc1ccc(Nc2nccc(N3CCC(NC(=O)C(C)c4ccc(Cl)cc4)CC3)n2)cc1 (stereo not drawn) [GSK1379812] | 10 |
| CC(=O)c1c(C)c2cnc(Nc3ccc(N4CCNCC4)cn3)nc2n(C2CCCC2)c1=O | 0 |
| Nc1nccc(-c2c(-c3ccc(F)cc3)ncn2C2CCN(Cc3ccccc3)CC2)n1 [SB-219980] | 76 |
| Fc1ccc(-c2nc3n(c2-c2ccncc2)CCS3)cc1 [GI98581] | 31 |
| COc1cccc(CNC(=O)NC2CCN(c3ccnc(Nc4ccc(F)cc4)n3)C2)c1 (stereo not drawn) [GSK1379723] | 7 |
| c1ccc(-c2ccnc3[nH]ccc23)cc1 [SB-693578] | 18 |
| Cc1ccc(NC(=O)c2ccc(Cl)cc2)cc1-c1ccc(C(=O)Nc2ccncc2)cc1 [GSK1398467] | 12 |
| CNCc1ccc2nc(NC(=O)c3ccc(C(C)(C)C)cc3)cn2c1 | 2 |
| COc1ccc(-c2coc3ccc(-c4nnc(C)o4)cc23)cc1 | 3 |
| O=C(Nc1n[nH]c2nc(-c3ccco3)c(Br)cc12)C1CCN(Cc2ccccc2)C1.O=C(O)[C@H](O)[C@@H](O)C(=O)O (stereo not drawn) [SB-742034] | 0 |
| Cc1c(Cn2c(C)c(C)n3c(=O)cc(N4CCOCC4)nc23)cccc1C(F)(F)F [GSK2328680] | 11 |
| COC(=O)C(NC(=O)NC1CCN(c2ccnc(Nc3ccc(F)cc3)n2)C1)c1ccccc1 (stereo not drawn) [GSK1379712] | 20 |
| Cc1ccc(NC(=O)Nc2ccc(Cl)cc2)cc1-c1ccc(C(=O)Nc2ccncc2)cc1 [GSK1398472] | 12 |
| Cc1ccc(-c2nc(Nc3ccncc3)c3ccccc3n2)s1 [GSK189015] | 10 |
| CC(C)c1cc(-c2ccc3c(N)n[nH]c3c2)nc(N)n1 [GSK2250882] | 0 |
| CC(=O)c1cccc(NC(=O)NC2CCN(c3ccnc(Nc4ccc(F)cc4)n3)C2)c1 (stereo not drawn) [GSK1379710] | 24 |
| Cc1ccccc1Cn1ccn2c(=O)cc(N3CCOCC3)nc12 [GSK2269905] | 0 |
| CNc1nc(-c2ccc3c(N)n[nH]c3c2)cc(N2C[C@@H](C(=O)Nc3ccccc3)CC[C@H]2C)n1 [GSK2298859] | 0 |

| Structure (SMILES) | %Inh [%] |
| --- | --- |
| Fc1ccc(-c2nc[nH]c2-c2ccncc2)cc1 [SB-217360] | 66 |
| Cc1cccc2c(-c3ccncn3)c(-c3ccc(F)cc3)nn12 [GW515532] | 11 |
| COc1ccc(Nc2nccc(NCCNC(=O)Nc3cc(C)ccc3C)n2)cc1 [GSK1379899] | 0 |
| CS(=O)(=O)CCNCc1nc(-c2ccc3ncnc(Nc4ccc(OCc5ccccc5)c(Cl)c4)c3c2)cs1.Cl [GW582764] | 68 |
| NS(=O)(=O)c1cccc(N/C=C2\C(=O)Nc3ccc(S(=O)(=O)Cc4c(Cl)cccc4Cl)cc32)c1 [GSK398099] | 12 |
| CC(=O)c1c(C)c2cnc(Nc3ccn(C)n3)nc2n(C2CCCC2)c1=O | 0 |
| Cn1cncc1-c1cc2c(Nc3ccc(OCc4ccccc4)cc3)ncnc2cn1 [GW281179] | 92.1 |
| COc1ccc(CSc2nnc(-c3ccc4c(c3)CCO4)o2)cc1 | 0 |
| CN1c2ccc(-c3ccc(C(N)=O)cc3)cc2-c2[nH]ncc2S1(=O)=O | 0 |
| CC(C)c1ccc(O)cc1Nc1ccnc2ccc(C(F)(F)F)cc12 [GW482059] | 81 |
| O=C(Nc1n[nH]c2nc(-c3cccs3)c(Br)cc12)C1CCCC1 [SB-743341] | 3 |
| CS(=O)(=O)CCNCc1nc(-c2ccc3ncnc(Nc4ccc5c(cnn5Cc5ccccc5)c4)c3c2)cs1.Cl.Cl [GW569716] | 88 |
| Cl.Cl.Cl.N#Cc1ccc(CCNc2nccc(-c3cccc(CN4CCNCC4)c3)n2)cc1 [GSK2137462] | 24 |
| Fc1ccc(-c2nn3cccc(F)c3c2-c2ccncc2)cc1 [GW475620] | 27 |
| COc1ccc(CSc2nnc(-c3ccc4ncsc4c3)o2)cc1C(F)(F)F | 0 |
| Cc1ccc(NC(=O)Nc2ccccc2F)cc1-c1ccc(C(=O)Nc2ccncc2)cc1 [GSK1398477] | 6 |
| O=C1NC(=O)C(c2ccc(Cl)cc2)=C1Nc1cccc(Cl)c1 [SB-317651] | 0 |
| CNc1nc(-c2ccc3c(N)n[nH]c3c2)cc(N2C[C@@H](C(=O)NC3CCCCC3)OC[C@H]2C)n1 [GSK2375584] | 1 |
